What all share (assay): DAPPL (digital affinity profiling via proximity ligation, sequencing); 10 mM Tris-HCl pH 7.5, 50 mM NaCl, 1 mM DTT, 4% glycerol, room temperature, 30 min; GST-TFs on glutathione beads, 16-mer random dsDNA library, 0.1% formaldehyde crosslink after washing; high values mean tight binding
Assay [1] deals with T1, FLI1 (Homo sapiens, UniProt Q01543 1-452).
T1 sequence: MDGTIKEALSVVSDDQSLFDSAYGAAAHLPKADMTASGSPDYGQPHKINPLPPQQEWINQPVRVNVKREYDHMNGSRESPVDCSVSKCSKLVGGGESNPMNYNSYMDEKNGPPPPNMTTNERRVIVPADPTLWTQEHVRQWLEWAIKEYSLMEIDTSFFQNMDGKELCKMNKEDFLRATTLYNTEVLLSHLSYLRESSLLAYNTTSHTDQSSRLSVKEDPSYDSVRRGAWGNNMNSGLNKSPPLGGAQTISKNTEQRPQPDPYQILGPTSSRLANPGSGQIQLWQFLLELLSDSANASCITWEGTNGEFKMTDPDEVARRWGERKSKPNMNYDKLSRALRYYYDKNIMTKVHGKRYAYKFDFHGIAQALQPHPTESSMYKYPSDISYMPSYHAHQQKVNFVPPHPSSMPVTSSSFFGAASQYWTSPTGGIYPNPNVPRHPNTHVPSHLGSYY
The conditions noted are these: protein: recombinant; tags: N-terminal GST; dsDNA, one strand shown. Summed up:
(§1)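 Each value of binding signal is a hexamer's read frequency for a factor divided by the same hexamer's frequency in the tag-only sample. Barcoded, bead-captured GST fusions of human transcription factors made in yeast were pooled with that sample and incubated with 200 nmole of a random double-stranded 16-mer DNA library in Tris/NaCl/DTT/glycerol buffer at room temperature for 30 min. Washing, 0.1% formaldehyde crosslinking, proximity ligation, PCR and Illumina NextSeq500 sequencing followed.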

Assay [2] has as its target T2, ELK1 (Homo sapiens, UniProt P19419 1-428).
T2 sequence: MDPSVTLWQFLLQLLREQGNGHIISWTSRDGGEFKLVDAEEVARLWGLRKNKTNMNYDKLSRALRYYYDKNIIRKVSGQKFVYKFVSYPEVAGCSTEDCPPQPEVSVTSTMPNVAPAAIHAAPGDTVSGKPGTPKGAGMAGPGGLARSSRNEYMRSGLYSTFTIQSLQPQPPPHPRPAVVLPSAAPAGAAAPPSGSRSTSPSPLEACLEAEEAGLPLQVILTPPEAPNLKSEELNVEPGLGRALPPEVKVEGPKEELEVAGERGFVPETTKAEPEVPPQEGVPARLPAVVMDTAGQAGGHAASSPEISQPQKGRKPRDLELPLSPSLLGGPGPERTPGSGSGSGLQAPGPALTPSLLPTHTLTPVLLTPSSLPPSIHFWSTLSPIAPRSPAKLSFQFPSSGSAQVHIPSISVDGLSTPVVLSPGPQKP
The conditions noted are these: protein: recombinant; tags: N-terminal GST; dsDNA, one strand shown. Summed up:
as §1

Assay [3] concerns the target T3, GABPA (Homo sapiens, UniProt Q06546 1-454).
T3 sequence: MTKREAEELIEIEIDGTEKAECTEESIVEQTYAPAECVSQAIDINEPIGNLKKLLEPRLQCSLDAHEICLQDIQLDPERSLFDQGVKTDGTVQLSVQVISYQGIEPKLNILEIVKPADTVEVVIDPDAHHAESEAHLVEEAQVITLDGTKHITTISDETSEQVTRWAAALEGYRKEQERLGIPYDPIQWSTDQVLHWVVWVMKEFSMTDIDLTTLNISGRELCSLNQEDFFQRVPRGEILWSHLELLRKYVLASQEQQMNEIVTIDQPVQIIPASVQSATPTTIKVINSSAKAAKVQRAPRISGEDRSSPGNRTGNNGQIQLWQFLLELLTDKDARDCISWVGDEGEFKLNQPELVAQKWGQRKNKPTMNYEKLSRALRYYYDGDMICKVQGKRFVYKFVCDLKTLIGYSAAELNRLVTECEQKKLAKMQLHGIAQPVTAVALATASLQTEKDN
The conditions noted are these: protein: recombinant; tags: N-terminal GST; dsDNA, one strand shown. Summed up:
as §1

Assay [4] has as its target T4, ERG (Homo sapiens, UniProt P11308 1-479).
T4 sequence: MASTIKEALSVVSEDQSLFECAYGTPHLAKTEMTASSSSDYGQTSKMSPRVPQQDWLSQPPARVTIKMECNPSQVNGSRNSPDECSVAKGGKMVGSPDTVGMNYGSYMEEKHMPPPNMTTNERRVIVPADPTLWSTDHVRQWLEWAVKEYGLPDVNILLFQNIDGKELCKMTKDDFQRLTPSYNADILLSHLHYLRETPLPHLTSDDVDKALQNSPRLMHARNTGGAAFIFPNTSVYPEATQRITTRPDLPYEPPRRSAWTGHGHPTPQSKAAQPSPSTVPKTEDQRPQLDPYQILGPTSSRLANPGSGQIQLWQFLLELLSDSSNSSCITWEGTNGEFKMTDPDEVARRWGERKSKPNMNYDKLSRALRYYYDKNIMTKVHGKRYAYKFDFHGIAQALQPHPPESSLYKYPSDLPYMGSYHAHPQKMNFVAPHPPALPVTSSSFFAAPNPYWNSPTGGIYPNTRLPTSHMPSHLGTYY
The conditions noted are these: protein: recombinant; tags: N-terminal GST; dsDNA, one strand shown. The method, boiled down: as §1

The target in assay [5] is ELF1 (Homo sapiens, UniProt P32519 1-619). The conditions noted are these: protein: recombinant; tags: N-terminal GST; dsDNA, one strand shown. Summed up:
as §1

Assay [6] addresses T5, EHF (Homo sapiens, UniProt Q9NZC4 1-300).
T5 sequence: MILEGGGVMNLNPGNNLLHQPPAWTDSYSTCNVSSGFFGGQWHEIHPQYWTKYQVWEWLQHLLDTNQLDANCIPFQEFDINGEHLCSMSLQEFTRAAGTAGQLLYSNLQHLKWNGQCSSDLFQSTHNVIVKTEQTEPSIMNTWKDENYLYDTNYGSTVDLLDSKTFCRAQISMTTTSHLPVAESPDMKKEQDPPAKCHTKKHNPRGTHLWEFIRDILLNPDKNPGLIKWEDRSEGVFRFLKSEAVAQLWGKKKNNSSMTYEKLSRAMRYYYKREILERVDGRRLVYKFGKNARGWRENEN
The settings on record: protein: recombinant; tags: N-terminal GST; dsDNA, one strand shown. Summed up: as §1

Assay [7] has as its target SPI1 (Homo sapiens, UniProt P17947 1-270). The conditions noted are these: protein: recombinant; tags: N-terminal GST; dsDNA, one strand shown. Summed up: as §1
Assay [8] has as its target SPIB (Homo sapiens, UniProt Q01892 1-262). The conditions noted are these: protein: recombinant; tags: N-terminal GST; dsDNA, one strand shown. The method, boiled down: as §1
The target in assay [9] is T6, ELK3 (Homo sapiens, UniProt P41970 1-407).
T6 sequence: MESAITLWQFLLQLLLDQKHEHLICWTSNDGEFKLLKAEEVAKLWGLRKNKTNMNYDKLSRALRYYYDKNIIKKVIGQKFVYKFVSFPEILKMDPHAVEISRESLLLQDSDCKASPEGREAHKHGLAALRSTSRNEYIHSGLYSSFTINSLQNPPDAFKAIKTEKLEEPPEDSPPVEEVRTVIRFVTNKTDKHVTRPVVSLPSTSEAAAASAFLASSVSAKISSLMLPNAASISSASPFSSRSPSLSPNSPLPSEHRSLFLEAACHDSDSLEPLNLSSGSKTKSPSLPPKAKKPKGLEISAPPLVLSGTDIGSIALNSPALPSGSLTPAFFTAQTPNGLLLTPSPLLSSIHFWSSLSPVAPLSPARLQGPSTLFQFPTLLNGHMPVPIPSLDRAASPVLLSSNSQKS
The conditions noted are these: protein: recombinant; tags: N-terminal GST; dsDNA, one strand shown. The method, boiled down: as §1

For assay [10], the target named is T7, FEV (Homo sapiens, UniProt Q99581 1-238).
T7 sequence: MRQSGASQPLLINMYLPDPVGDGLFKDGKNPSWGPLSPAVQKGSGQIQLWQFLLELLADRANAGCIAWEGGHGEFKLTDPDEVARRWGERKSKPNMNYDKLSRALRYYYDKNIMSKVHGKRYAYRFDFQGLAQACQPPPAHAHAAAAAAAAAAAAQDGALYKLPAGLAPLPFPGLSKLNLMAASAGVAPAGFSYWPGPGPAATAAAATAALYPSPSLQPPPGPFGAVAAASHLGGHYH
The settings on record: protein: recombinant; tags: N-terminal GST; dsDNA, one strand shown. Summed up:
as §1

The target in assay [11] is ETV5 (Homo sapiens, UniProt P41161 1-510). The conditions noted are these: protein: recombinant; tags: N-terminal GST; dsDNA, one strand shown. The method, boiled down: as §1
Sequence of ETV5 (P41161 whole entry): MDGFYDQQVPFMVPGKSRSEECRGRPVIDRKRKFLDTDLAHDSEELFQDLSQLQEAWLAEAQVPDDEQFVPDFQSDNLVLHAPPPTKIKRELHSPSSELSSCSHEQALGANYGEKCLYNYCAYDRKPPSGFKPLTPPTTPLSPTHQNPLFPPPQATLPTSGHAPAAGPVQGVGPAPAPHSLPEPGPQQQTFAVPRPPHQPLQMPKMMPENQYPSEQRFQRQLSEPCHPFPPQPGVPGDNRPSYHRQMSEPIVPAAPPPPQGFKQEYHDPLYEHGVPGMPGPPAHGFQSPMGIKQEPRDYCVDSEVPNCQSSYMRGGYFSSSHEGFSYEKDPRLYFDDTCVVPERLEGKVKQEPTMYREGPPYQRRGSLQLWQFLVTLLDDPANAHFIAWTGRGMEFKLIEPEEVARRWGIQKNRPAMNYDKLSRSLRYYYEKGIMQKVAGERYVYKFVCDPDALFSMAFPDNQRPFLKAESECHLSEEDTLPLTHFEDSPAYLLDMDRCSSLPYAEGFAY
The target of assay [12] is HSF1 (Homo sapiens, UniProt Q00613 1-529). The settings on record: protein: recombinant; tags: N-terminal GST; chain copies: 3; dsDNA, one strand shown. Summed up: as §1
Sequence of HSF1 (Q00613 whole entry): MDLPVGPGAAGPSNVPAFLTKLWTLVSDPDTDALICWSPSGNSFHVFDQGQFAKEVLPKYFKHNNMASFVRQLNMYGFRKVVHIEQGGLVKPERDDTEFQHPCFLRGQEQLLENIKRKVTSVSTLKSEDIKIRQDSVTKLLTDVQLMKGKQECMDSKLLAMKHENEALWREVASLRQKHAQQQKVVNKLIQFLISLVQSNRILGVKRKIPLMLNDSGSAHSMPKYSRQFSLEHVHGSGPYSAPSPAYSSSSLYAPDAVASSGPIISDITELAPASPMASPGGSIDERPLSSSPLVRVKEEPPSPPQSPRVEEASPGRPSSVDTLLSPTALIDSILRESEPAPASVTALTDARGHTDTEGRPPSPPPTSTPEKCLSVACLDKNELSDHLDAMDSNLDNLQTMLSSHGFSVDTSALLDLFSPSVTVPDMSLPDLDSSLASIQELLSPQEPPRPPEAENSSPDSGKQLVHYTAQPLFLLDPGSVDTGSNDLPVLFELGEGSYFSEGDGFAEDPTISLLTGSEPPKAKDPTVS
For assay [13], the target named is ELF4 (Homo sapiens, UniProt Q99607 1-663). The conditions noted are these: protein: recombinant; tags: N-terminal GST; dsDNA, one strand shown. The method, boiled down: as §1
Sequence of ELF4 (Q99607 whole entry): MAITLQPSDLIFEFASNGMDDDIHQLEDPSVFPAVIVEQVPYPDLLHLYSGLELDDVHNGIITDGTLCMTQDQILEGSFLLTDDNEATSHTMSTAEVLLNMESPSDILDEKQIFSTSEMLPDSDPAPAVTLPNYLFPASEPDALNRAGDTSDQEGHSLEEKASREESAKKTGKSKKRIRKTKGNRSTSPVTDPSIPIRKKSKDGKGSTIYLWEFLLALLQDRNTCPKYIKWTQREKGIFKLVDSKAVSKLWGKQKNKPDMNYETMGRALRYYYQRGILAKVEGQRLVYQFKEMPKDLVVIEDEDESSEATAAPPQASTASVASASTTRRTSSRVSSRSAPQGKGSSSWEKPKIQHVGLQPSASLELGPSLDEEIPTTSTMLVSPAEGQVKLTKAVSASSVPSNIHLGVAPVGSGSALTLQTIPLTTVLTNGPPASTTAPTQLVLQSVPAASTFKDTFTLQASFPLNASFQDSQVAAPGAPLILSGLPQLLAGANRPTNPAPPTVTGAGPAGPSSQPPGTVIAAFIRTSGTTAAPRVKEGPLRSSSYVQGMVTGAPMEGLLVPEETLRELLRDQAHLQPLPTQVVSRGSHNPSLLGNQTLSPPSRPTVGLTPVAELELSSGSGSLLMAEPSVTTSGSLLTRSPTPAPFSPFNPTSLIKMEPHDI
For assay [14], the target named is T8, ELK4 (Homo sapiens, UniProt P28324-2 1-405).
T8 sequence: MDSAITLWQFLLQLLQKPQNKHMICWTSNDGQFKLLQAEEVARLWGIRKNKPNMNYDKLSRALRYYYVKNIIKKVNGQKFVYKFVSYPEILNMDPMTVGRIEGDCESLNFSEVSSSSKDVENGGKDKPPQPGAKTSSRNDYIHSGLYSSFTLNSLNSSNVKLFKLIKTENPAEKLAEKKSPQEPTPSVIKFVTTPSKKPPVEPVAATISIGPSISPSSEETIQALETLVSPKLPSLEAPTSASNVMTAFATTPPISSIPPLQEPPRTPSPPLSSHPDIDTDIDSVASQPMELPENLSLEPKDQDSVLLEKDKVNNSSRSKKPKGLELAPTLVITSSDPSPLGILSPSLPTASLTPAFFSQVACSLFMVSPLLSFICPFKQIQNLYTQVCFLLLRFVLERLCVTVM
The settings on record: protein: recombinant; tags: N-terminal GST; dsDNA, one strand shown. Summed up:
as §1

The target of assay [15] is T9, ETV2 (Homo sapiens, UniProt O00321 1-342).
T9 sequence: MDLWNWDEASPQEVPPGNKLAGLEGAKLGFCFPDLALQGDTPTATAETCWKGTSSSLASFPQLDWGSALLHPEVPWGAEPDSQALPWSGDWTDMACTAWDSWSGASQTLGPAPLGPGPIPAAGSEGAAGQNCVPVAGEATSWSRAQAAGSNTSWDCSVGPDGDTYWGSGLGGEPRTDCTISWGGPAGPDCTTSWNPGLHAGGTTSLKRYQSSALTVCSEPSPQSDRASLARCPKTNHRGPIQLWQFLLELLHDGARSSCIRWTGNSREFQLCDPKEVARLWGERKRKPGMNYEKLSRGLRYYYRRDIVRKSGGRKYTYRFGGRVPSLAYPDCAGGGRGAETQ
The conditions noted are these: protein: recombinant; tags: N-terminal GST; dsDNA, one strand shown. The method, boiled down: as §1

Assay [16] has as its target T10, ELF3 (Homo sapiens, UniProt P78545 1-371).
T10 sequence: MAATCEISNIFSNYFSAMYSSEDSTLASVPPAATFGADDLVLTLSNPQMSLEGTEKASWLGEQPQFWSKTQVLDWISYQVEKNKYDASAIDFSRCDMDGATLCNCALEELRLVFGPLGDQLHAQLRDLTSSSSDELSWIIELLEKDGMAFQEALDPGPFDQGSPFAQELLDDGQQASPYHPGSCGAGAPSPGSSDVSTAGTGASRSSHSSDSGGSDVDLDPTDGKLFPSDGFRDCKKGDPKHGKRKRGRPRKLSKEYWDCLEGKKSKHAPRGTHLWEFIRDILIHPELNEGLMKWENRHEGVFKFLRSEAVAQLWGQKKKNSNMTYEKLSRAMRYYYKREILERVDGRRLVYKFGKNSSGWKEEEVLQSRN
The conditions noted are these: protein: recombinant; tags: N-terminal GST; dsDNA, one strand shown. Summed up:
as §1

Assay [17] deals with CRX (Homo sapiens, UniProt O43186 1-299). The conditions noted are these: protein: recombinant; tags: N-terminal GST; dsDNA, one strand shown. Summed up:
as §1

Assay [18] has as its target ETV1 (Homo sapiens, UniProt P50549 1-477). The conditions noted are these: protein: recombinant; tags: N-terminal GST; dsDNA, one strand shown. Summed up: as §1

Sequence of SPIB (Q01892 whole entry): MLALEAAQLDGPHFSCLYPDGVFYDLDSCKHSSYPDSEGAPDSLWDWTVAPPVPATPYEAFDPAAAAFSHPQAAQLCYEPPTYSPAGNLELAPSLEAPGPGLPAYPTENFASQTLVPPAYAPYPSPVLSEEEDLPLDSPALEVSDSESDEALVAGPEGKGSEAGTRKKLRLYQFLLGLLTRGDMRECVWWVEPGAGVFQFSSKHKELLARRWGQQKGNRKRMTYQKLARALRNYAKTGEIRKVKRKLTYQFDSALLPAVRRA
Sequence of ELF1 (P32519 whole entry): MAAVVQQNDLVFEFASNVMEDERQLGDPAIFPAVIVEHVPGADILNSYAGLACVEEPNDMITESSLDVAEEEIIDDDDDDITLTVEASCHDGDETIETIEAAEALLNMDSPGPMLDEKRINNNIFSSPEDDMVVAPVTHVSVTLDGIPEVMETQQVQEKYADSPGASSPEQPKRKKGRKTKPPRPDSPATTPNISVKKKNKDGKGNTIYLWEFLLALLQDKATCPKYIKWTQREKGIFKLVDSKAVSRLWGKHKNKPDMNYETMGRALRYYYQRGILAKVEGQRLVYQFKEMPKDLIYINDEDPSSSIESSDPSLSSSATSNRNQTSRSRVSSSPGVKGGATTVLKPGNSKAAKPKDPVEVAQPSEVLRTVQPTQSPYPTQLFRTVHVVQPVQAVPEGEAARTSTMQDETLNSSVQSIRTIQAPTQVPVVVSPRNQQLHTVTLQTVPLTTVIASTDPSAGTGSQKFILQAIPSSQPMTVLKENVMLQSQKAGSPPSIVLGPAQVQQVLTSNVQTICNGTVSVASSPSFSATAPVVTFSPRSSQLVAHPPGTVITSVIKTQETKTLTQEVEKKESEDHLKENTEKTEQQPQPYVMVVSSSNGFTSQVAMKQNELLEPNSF
Sequence of ETV1 (P50549 whole entry): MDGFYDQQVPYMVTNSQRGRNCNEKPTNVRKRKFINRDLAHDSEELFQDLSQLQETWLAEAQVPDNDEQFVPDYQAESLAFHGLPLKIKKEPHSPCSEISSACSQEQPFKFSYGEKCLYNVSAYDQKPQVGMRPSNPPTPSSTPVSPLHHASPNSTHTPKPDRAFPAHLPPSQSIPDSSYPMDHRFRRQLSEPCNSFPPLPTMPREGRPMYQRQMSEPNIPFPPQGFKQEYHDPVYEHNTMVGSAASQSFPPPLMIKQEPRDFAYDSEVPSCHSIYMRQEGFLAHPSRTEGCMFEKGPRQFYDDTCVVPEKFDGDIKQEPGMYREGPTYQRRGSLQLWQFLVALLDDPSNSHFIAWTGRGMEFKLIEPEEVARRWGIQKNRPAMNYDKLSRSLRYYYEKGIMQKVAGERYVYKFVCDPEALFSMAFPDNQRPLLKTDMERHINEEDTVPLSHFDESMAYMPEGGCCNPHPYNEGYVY
Sequence of CRX (O43186 whole entry): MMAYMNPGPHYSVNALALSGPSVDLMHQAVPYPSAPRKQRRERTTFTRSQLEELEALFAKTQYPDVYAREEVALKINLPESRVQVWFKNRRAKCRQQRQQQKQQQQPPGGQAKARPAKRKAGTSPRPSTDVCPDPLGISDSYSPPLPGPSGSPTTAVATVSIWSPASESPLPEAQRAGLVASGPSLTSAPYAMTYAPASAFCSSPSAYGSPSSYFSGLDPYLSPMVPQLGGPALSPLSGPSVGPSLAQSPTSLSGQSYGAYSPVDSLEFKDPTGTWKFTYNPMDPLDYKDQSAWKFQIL

CTTTAG: the binding signal in assay [1] was 1.27 fold enrichment (6-mer frequency, TF over GST control); in assay [2], 1.31 fold enrichment (6-mer frequency, TF over GST control); in assay [3], 1.21 fold enrichment (6-mer frequency, TF over GST control); in assay [4], 1.12 fold enrichment (6-mer frequency, TF over GST control); in [5], 1.19 fold enrichment (6-mer frequency, TF over GST control); in assay [6], 1.08 fold enrichment (6-mer frequency, TF over GST control). For the same sequence, the binding signal was 1.28 fold enrichment (6-mer frequency, TF over GST control) in [7]; 1.11 fold enrichment (6-mer frequency, TF over GST control) in assay [8]; 1.11 fold enrichment (6-mer frequency, TF over GST control) in assay [9]; 1.18 fold enrichment (6-mer frequency, TF over GST control) in assay [10]; 1.1 fold enrichment (6-mer frequency, TF over GST control) in assay [11]; 1.37 fold enrichment (6-mer frequency, TF over GST control) in [12]. Besides, the binding signal in assay [13] was 1.26 fold enrichment (6-mer frequency, TF over GST control); in assay [14], 1.15 fold enrichment (6-mer frequency, TF over GST control); in assay [15], 1.23 fold enrichment (6-mer frequency, TF over GST control); in assay [16], 1.34 fold enrichment (6-mer frequency, TF over GST control); in assay [17], 1.51 fold enrichment (6-mer frequency, TF over GST control); in assay [18] it was 1.24 fold enrichment (6-mer frequency, TF over GST control).

The record behind these values is paper PMC7862700, “An all-to-all approach to the identification of sequence-specific readers for epigenetic DNA modifications on cytosine”.
